From PubChem
TTR transcr act: TTR transcription activation, primary screen. 92,000 compounds, 1.3% hits. AID 1117267. activation, % at 16.7 µM. SH-SY5Y TTR promoter Gaussia luciferase, luminescence; 100% = recombinant luciferase protein wells;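 active = activation above the mean of all tested compounds plus 3 SD, cut at about 9.5% in these data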;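 note: cells exposed to compounds for one day before reading; 0% = median of all test compound wells on the plate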
TTR inh HuH7: decreases TTR transcription in HuH7 cells in activator counter-screen; shares compounds with TTR transcr act; HuH7 TTR promoter-Gaussia luciferase reporter, luminescence; inhibition, % at 16.7 µM; 1,100 compounds, 4% hits;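 active = average inhibition above the solvent-only control wells' mean plus 3 SD, cut at about 15% in these data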;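 note: 0% = cells with DMSO only and 100% = cells with inhibitor control FD; inhibitors lower well luminescence so higher value means more inhibition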
TTR up confirm: confirmation of human transthyretin transcription activators; shares compounds with TTR transcr act; SHSY5Y TTR promoter Gaussia luciferase, luminescence; 100% = purified Lucia enzyme wells, no cells; activation, % at 16.7 µM; 1,100 tested, under 10 active;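 active = mean activation above a set limit taken from the earlier primary screen, cut at about 11% in these data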;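 note: 0% = DMSO-treated cells and 100% = recombinant Lucia luciferase without cells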
* hit, by the source's call. The full list was thinned out, with hits kept by preference.

SMILES	TTR transcr act	others
O=C(OCc1cn([C@H]2C[C@H](c3ccc(Cl)cc3)N(Cc3cccs3)C[C@@H]2O)nn1)c1ccccc1	-1
CN(C)[C@@H]1CCN(c2cccc3c2S(=O)(=O)N(C2CC2)CCCO3)C1	0
OCCC1CN(C2CCN(c3ccccc3F)CC2)CCN1Cc1ccccc1 (configuration not stated)	2
Cn1c2ccccc2c(=O)c2c(=O)n(CCCc3ccccc3)cnc21	2
OCC(O)CN1CCCC1 (configuration not stated)	-1
CC(C)C[C@H](NC1(C(=O)NC2CCCCC2)CCCCC1)C(=O)NCCc1c[nH]c2ccccc12	0
O=Cc1cc(CCC(=O)O)ccc1O	11*	TTR inh HuH7=-2;TTR up confirm=0
CSc1cnn(Cc2ccccc2)c(=O)c1SCc1ccccc1	6
C[C@H]1C2CC(OC(=O)Nc3cccc(C(F)(F)F)c3)C(C2)[C@H]2CCCCN21 (some centres not stated)	-2
O=C(Nc1ccc(F)cc1)N(Cc1cccs1)Cc1cc2cc3c(cc2[nH]c1=O)OCO3	28*	TTR inh HuH7=-27;TTR up confirm=0
COC(=O)[C@]12C[C@H](CC(=O)NCCCCc3ccccc3)C(=O)N(Cc3ccc4c(c3)OCO4)C1=C[C@H](C(C)C)O[C@@H]2C1CC1	0
C=CCn1c(CSc2ccc(C)cc2)n[nH]c1=S	1
O=C(C1CC1)N1CCN=C1SCc1ccccc1	-2
CN(C(=O)c1cccc(NC(=O)Cc2ccc(NC(=O)C3CCCN(C(=O)C4CCC4)C3)cc2)c1)C1CCCC1 (configuration not stated)	-2
Cc1c(N(C)S(=O)(=O)c2cc(C(=O)N3CCCC3)ccc2Cl)c(=O)n(-c2ccccc2)n1C	13*	TTR inh HuH7=-9;TTR up confirm=0
O=C(Nc1ccc2c(c1)OCCO2)C1c2ccccc2OCC(=O)N1C1CC1 (configuration not stated)	-1
CC(=O)Cc1nsc(NC(=O)c2ccc(COc3ccccc3C)o2)n1	2
Cc1ccc(S(=O)(=O)C2CCN(c3nc(-c4cccs4)nc4ccccc34)CC2)cc1	-1
Cc1ccc(N(CC(=O)NCC2CCCO2)C(=O)CCC(=O)Nc2nccs2)cc1C (configuration not stated)	0
CC(C)c1ccc(NC2CCCN(C(=O)c3cnc4ccccn4c3=O)C2)cc1 (configuration not stated)	0
COC(=O)[C@]12C[C@H](CC(=O)NCc3cccc(C(F)(F)F)c3)C(=O)N(CCc3ccc(OC)c(OC)c3)C1=C[C@H](COCc1ccccc1)O[C@@H]2C	-2
COc1ccc(C(=O)CSc2ncnc3nc[nH]c23)cc1	-1
COC(=O)[C@]12C[C@H](CC(=O)N3CCC(c4ccccc4)CC3)C(=O)N(Cc3ccc(Cl)cc3Cl)C1=C[C@H](C(C)(C)C)O[C@@H]2C	1
CC1(C)Oc2ccc3ccc(=O)oc3c2-c2cn[nH]c21	10*	TTR inh HuH7=6;TTR up confirm=0
CCOC(=O)C1(Cc2ccc(OC)cc2)CCN(C(=O)c2cncs2)CC1	9.7*	TTR inh HuH7=-2;TTR up confirm=0
SMILES	TTR transcr act	others
Cc1cccc(OCCCC(=O)Nc2ccc(N(C)C)cc2)c1	4
COc1ccc(N(C(=O)c2ccco2)C(C(=O)NC2CCCC2)c2ccc(N(C)C)cc2)cc1OC (configuration not stated)	17*	TTR inh HuH7=-22;TTR up confirm=1
COC(=O)C[C@@H]1CC[C@H]2[C@H](COc3ccc(NC(=O)Nc4ccc(Cl)cc4)cc3C(=O)N2C)O1	-2
Cc1ccc(OCc2nnc(SCC(=O)O)n2-c2ccccc2)cc1	1
O=S(=O)(NCCc1csc(-c2cccnc2)n1)c1cccc(F)c1	2
O=C(CN1CCc2ccccc2C1)Nc1ccc(F)cc1	2
CCn1c(=O)c([N+](=O)[O-])c(NCCc2ccc(OC)c(OC)c2)c2ccccc21	-2
Cc1cc(C(=O)NCCCn2ccnc2)cs1	0
Cc1cccc(NC(=S)Nc2cccc(C)n2)n1	1
O=C(CCc1ccccc1)NCCCN1CCOCC1	1
O=S(=O)(c1ccc(Cl)nc1)N1CCN(Cc2ccc3c(c2)OCO3)CC1	-1
COc1cccc(OCc2cc(C(=O)N3CCN(c4ccccc4O)CC3)no2)c1	11*	TTR inh HuH7=4;TTR up confirm=1
Fc1ccc(CSc2nnc(-c3cccs3)o2)cc1	10*	TTR inh HuH7=-14;TTR up confirm=0
O=C1c2ccccc2C(=O)N1CCN1CCCCC1	-2
S=c1nc(-c2ccccc2)n(CCN2CCOCC2)c2c1CCCC2	-1
COc1ccc2c(c1)sc(=N)n2CC(=O)Nc1cc(C)cc(C)c1	1
O=C(CS(=O)(=O)Cc1ccccc1)NCc1ccco1	-1
O=C(NCc1ccncc1)[C@@H]1CCCN1C(=O)[C@@H]1CCCN1C(=O)c1ccccc1Cl	5
c1ccc2c(C3OCC4(CCCCC4)CO3)cccc2c1	0
CCOc1ccccc1NC(=O)Cc1coc2cc(C)ccc12	14*	TTR inh HuH7=-25;TTR up confirm=2
O=C(Oc1cc(=O)oc2ccccc12)c1ccccc1	14*	TTR inh HuH7=0;TTR up confirm=0
Cc1cccc(N2CCN(S(=O)(=O)c3ccc4c(c3)CC(=O)N4C)CC2)c1C	14*	TTR inh HuH7=-11;TTR up confirm=-1
CC(=NCCc1ccccc1)C1=C(O)COC1=O	13*	TTR inh HuH7=-13;TTR up confirm=0
O=C(Nc1nc2ncccn2c1-c1ccccc1)c1ccc(F)cc1	0
CN(C)C(=O)c1ccc(Oc2ccc(C(=O)N(C)C)cc2)cc1	0
SMILES	TTR transcr act	others
O=S(=O)(Nc1ccccn1)c1ccc(Br)cc1	2
COCCn1c(=NC(=O)CSCC(=O)N2CCOCC2)sc2ccccc21	0
O=C(NNC(=S)NC(=O)c1cccs1)c1cccnc1	-2
O=C(CN1CCN(Cc2ccc3c(c2)OCO3)CC1)Nc1ccc(F)cc1	1
COc1ccc(-c2ccc(CN3C(C(C)C)C(=O)N(Cc4cn(CC5CCCCC5)nn4)CCS3(=O)=O)cc2)cc1 (configuration not stated)	0
CSCCC(NC(=O)c1ccc(Cl)cc1Cl)C(=O)NCc1ccncc1 (configuration not stated)	1
COc1ccccc1-c1ccc([C@@H]2C[C@H]3[C@H](CON3C)CN2CC2CCCCC2)cc1	1
CCOc1ccc(OCCCCNC(C)(C)C)cc1	2
O=C(Nc1ccccc1Cl)OC1CC2CC1[C@H]1CCCCN1[C@H]2Cc1ccccc1 (some centres not stated)	-1
CCOC(=O)Cn1nc(-c2ccccc2)ccc1=O	0
COc1ccc(/C=C(\C#N)C(=O)OCCNC(=O)c2ccncc2)cc1	6
COc1ccc2[nH]c3c(c2c1)CCN[C@]31C(=O)N(Cc2ccccc2)c2ccccc21	1
Cc1ccc(N(CC(=O)Nc2c(C)n(C)n(-c3ccccc3)c2=O)S(C)(=O)=O)cc1C	3
Clc1ccc(-c2cn(-c3ccc(Cl)cc3)c3[n+]2CCCCC3)cc1	-2
